Bioassay records from PubChem BioAssay.
In the library only some 3.8% were active in any assay of this set; here they are far more common.
Nrf2 inh = inhibitors of Nrf2 signaling | A549 ARE-Fluc reporter, luciferase luminescence, 18-24 h | Potency, µM (doses to about 46 µM), for the others: top-dose activity change, negative = inhibition, usual class: inhibitors | 2.1% of 360,000 active | AID 504444; also: % is scaled to controls: 0 for no effect and ±100 for the full control effect; nearly all actives have a fitted effect of over 60% in size
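Two sequential reads on A549 ARE_Fluc cells exposed to compound for 18-24 h: a CellTiter-Fluor fluorescence read for viability, then a luciferase luminescence read for Nrf2/ARE activity.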
HepG2 tox = counter-screen for TGF-b inhibitors: cytotoxicity in HepG2 cells; 0.76% of 410,000 active; Potency, µM (doses to about 46.1 µM), for inactives: at the highest dose activity change, negative = cytotoxicity, actives largely listed as cytotoxic; HepG2 CAGA-GFP viability, ATP luminescence, 18 h; AID 588856
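HepG2 CAGA-GFP cells (1000/well, DMEM with 1% FBS) received compound, then TGF-beta at 500 pg/mL final, and were incubated 18 hours at 37 degrees C. Viability was read by CellTiter-Glo luminescence. Media-only wells were set as complete cell-killing and DMSO as no toxicity.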
ATXN2 expr inh = ATXN2 expression inhibition. Potency, µM (top dose mostly 57 µM), for the others: at the highest dose activity change, negative = inhibition, hits mostly inhibitors. HEK-293 ATXN2-luciferase reporter, luminescence, 24 h. 0.72% of 360,000 active; also: % is scaled to controls: 0 for no effect and ±100 for the full control effect; nearly all actives have a fitted effect of over 55% in size
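ATXN2-luciferase reporter cells (luciferase flanked by upstream and downstream ATXN2 gene portions) were treated 24 h at 37 °C with compounds at up to 57 uM. SteadyGlo luminescence gave expression; GF-AFC fluorescence gave viability.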
A549 tox-1 = kills or reduces viability of A549 cells in Nrf2 counter-screen. A549 ARE-Fluc cells, CellTiter-Fluor viability, 18-24 h. Potency, µM (series often up to 46 µM), for the others: at the highest dose activity change, negative = cytotoxicity, most hits filed as inhibitors. 0.16% of 390,000 active; also: % is scaled to controls: 0 for no effect and ±100 for the full control effect
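Cytotoxicity counterscreen: CellTiter-Fluor fluorescence was measured in A549 ARE_Fluc cells after 18-24 h of compound exposure in a concentration series. The subsequent BugLite luminescent read reports ARE-luciferase activity.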
TGFb inhibitor = inhibitors of TGF-b signaling; HepG2 CAGA-GFP TGF-b/SMAD3 reporter, GFP fluorescence, 18 h; TGF-beta stimulated, 500 pg/mL final; Potency, µM (doses to about 46.1 µM), without a hit: at the highest dose activity, negative = inhibition, hits mostly inhibitors; 1.2% of 410,000 active; also: % is scaled to controls: 0 for no effect and ±100 for the full control effect; nearly all actives have a fitted effect of over 65% in size
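HEPG2 CAGA-GFP cells (1000/well, DMEM with 1% FBS) were pre-incubated 2 h at 37 degrees C, given compound by pin tool, then stimulated with TGF-beta at 500 pg/mL final for 18 h before per-cell GFP fluorescence imaging.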
ATXN viability = reduces viability in counter-screen for ATXN expression inhibitors. S2 cells (HEK-293 line with an ATXN2-luciferase reporter) viability, CellTiter-Fluor protease fluorescence, 24 h. Potency, µM (highest dose often 56.7 µM), hits mostly cytotoxic. 0.49% of 400,000 active. AID 651635; also: nearly all actives have a fitted effect of over 40% in size
FLuc enzyme inh = firefly luciferase inhibition, Nrf2 hit validation; 4% of 1,400 active; shares compounds with Nrf2 inh; purified firefly luciferase, luminescence inhibition; Potency, µM (top dose mostly 57.5 µM), for inactives: at the highest dose activity change, negative = inhibition, most hits filed as inhibitors; also: % is scaled to controls: 0 for no effect and ±100 for the full control effect; nearly all actives have a fitted effect of over 65% in size
Target sequence (P08659 whole entry, looked up): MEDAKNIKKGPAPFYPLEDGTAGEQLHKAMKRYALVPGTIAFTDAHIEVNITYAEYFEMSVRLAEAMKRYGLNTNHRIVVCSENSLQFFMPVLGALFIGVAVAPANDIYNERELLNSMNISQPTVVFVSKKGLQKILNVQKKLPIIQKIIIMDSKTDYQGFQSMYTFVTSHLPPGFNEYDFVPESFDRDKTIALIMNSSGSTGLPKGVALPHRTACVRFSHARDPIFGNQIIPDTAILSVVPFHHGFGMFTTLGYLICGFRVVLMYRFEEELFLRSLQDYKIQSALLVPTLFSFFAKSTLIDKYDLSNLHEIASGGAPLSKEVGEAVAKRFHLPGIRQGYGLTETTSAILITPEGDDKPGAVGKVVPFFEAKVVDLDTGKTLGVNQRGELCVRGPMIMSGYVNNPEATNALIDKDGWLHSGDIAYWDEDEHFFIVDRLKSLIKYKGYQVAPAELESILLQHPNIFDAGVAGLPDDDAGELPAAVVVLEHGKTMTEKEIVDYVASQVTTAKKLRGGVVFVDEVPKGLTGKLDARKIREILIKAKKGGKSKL
A549 tox-2 = counter-screen for Nrf2 inhibitors: cytotoxicity in A549 ARE cells | Potency, µM (top dose mostly 46.1 µM), for the others: at the highest dose activity change, negative = cytotoxicity, most hits filed as inhibitors | 2% of 1,400 active | A549 ARE-Fluc cells, cytotoxicity counterscreen | shares compounds with Nrf2 inh;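 also: cells exposed to compounds for 18 to 24 hours; % is scaled to controls: 0 for no effect and ±100 for the full control effect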
Nrf2 ARE inh = Nrf2 inhibition confirmed, A549 ARE-luciferase. shares compounds with Nrf2 inh. A549 ARE-firefly luciferase reporter, luminescence. Potency, µM (highest dose often 46.1 µM), for the others: at the top dose activity change, negative = inhibition, hits mostly inhibitors. 74% of 1,400 active; also: % is scaled to controls: 0 for no effect and ±100 for the full control effect; nearly all actives have a fitted effect of over 65% in size
Starred values were filed as active, the others as inactive; i = inactive; u = inconclusive; x = not tested or not shown; [ ] = remark or other dose. Calls follow the shape of the dose curve; as a rule, active = well fitted curve in the direction sought with a large enough effect; inconclusive = small, poorly fitted or top-dose-only effect, or another doubt; inactive = no such curve, though single readings can be large; an effect the other way counts as inactive or inconclusive. Potency is read from the fitted curve at half-maximal effect.

SMILES	Nrf2 inh	HepG2 tox	ATXN2 expr inh	A549 tox-1	TGFb inhibitor	ATXN viability	FLuc enzyme inh	A549 tox-2	Nrf2 ARE inh
Cc1noc2ncnc(N3CCN(c4cccc(C(F)(F)F)c4)CC3)c12	8.2µM*	-25%	x	-1%	u	x	2%	-5%	8.2µM*
O=C(O)CSc1cc(NS(=O)(=O)c2ccc(Br)cc2)c2ccccc2c1O	2.3µM*	-27%	x	-16%	u	i	12µM*	-4%	-8%
COc1ccccc1CNS(=O)(=O)c1ccc(-c2cc(C)no2)cc1	1%	-14%	x	0%	u	i	x	x	x
COc1ccc(CC(=O)Nc2cccc(S(=O)(=O)N3CCCCCC3)c2)cc1OC	1.8µM*	2%	-36%	u	u	i	-3%	-22%	4.1µM*
COc1ccc(NC(=O)Cn2c(=O)n(CCC(=O)NCCc3ccc(OC)c(OC)c3)c(=O)c3ccccc32)cc1Cl	19%	2%	9%	-4%	12%	i	x	x	x
Cc1ccc(C(c2c(O)cc(C)n(Cc3ccco3)c2=O)N2CCC(C)CC2)cc1 (stereo not given)	x	3%	x	-4%	u	x	x	x	x
CC(C)Oc1cccc(C(=O)Nc2ccc3oc(-c4ccccc4)nc3c2)c1	x	-24%	u	-11%	u	u	x	x	x
COC(=O)[C@]12CCCCC=C1N(Cc1ccc(Cl)cc1Cl)C(=O)[C@H](CC(=O)N1CCCC1)C2	x	x	-27%	x	x	u	x	x	x
CC(=O)Nc1ccc(S(=O)(=O)Nc2c(C)nn(-c3ccccc3)c2C)cc1	-1%	11%	-18%	0%	2%	u	x	x	x
Cc1cc(Cl)c(S(=O)(=O)N2CCN(c3ccc(F)cc3)CC2)cc1OCC(=O)NC1CCCCC1	0.29µM*	-36%	-23%	-28%	-18%	u	1%	-27%	0.73µM*
Cc1nc(C(C)Nc2ncnc3ccc(-c4ccc5c(c4)OCO5)cc23)cs1 (stereo not given)	-12%	x	x	-2%	x	x	x	x	x
CCN1CCN(C2=C(NS(=O)(=O)c3ccc(NC(C)=O)cc3)C(=O)c3ccccc3C2=O)CC1	u	-120%	x	-17%	u	u	x	x	x
CCc1cc(C(=O)NC2CCCc3c2cnn3-c2cccc(C)c2C)n(C)n1 (stereo not given)	0.18µM*	-20%	-16%	u	-17%	i	1%	-3%	0.082µM*
CCN(C(=O)c1ccc(C(C)(C)C)cc1)c1nnc(Cn2nnc3ccccc32)s1	5.8µM*	-1%	-31%	u	19%	u	1%	-15%	6.5µM*
O=C(/C=C/c1cccs1)NC(=S)Nc1ccc(S(=O)(=O)Nc2ccccc2C(F)(F)F)cc1	8.2µM*	-37%	x	-10%	u	i	-28%	-9%	-11%
Cc1sc2ncnc(N3CCN(S(=O)(=O)c4ccc(C(C)(C)C)cc4)CC3)c2c1C	u	-27%	u	u	-27%	i	x	x	x
CCc1nc(NC(=O)c2sc(C)nc2C)sc1C(=O)OC	-8%	-25%	1%	2%	10%	i	x	x	x
O=C(CSc1n[nH]c(-c2ccccn2)n1)Nc1ccc(F)cc1	-1%	-22%	u	5%	-1%	i	x	x	x
Cc1ccc2oc(/N=C(\N)NC(=O)C3CC3)nc2c1	u	-17%	x	11%	-18%	u	x	x	x
CCCN(C(=O)CSc1nnc(-c2ccncc2)n1CCC)c1c(N)n(Cc2ccccc2)c(=O)[nH]c1=O	x	-2%	x	x	0%	i	x	x	x
Cc1ccnc2cc(Cl)cc(Cl)c12	x	30%	x	x	14%	x	x	x	x
CC12Cc3ccc4ccccc4c3C=C1C[N+](C)(C)C2 (stereo not given)	1.3µM*	-9%	-11%	-19%	14%	i	0%	-7%	18µM*
Cc1ccc(-c2onc(C)c2C)cc1S(=O)(=O)N1c2ccccc2CC1C (stereo not given)	8.2µM*	-6%	-17%	-19%	u	i	2%	-7%	u
COc1ccc(C(=O)c2cc([N+](=O)[O-])ccc2N2CCOCC2)cc1	u	-23%	-6%	-16%	u	u	x	x	x
Cc1cn([C@H]2C[C@H](O)[C@@H](/C=C/C(=O)NCCC(C)C)O2)c(=O)[nH]c1=O	x	-15%	5%	x	-2%	i	x	x	x
SMILES	Nrf2 inh	HepG2 tox	ATXN2 expr inh	A549 tox-1	TGFb inhibitor	ATXN viability	FLuc enzyme inh	A549 tox-2	Nrf2 ARE inh
S=C(NCc1cccs1)Nc1cccc(Cl)c1	x	-20%	-4%	1%	u	i	x	x	x
Cn1cccc1/C=C1\SC(=Nc2ccc(O)cc2)NC1=O	u	-33%	x	-26%	u	u	x	x	x
COc1ccccc1NC(=S)NN=C(C)c1ccccn1	1.2µM*	-17%	-57%	-18%	u	u	-28%	-22%	2.6µM*
CC1(C)CC(N2CCN(c3ccccc3)CC2)=CC(=[N+]2CCCC2)C1	u	-3%	u	-6%	-20%	i	2%	-13%	4.6µM*
O=C(Cn1c(=O)n(Cc2nc(-c3ccccc3)no2)c(=O)c2ccccc21)Nc1cccc(Cl)c1	-14%	2%	x	-11%	-17%	x	x	x	x
O=C(NN=C(c1ccccc1)c1ccccn1)c1ccccc1	5.2µM*	-19%	4µM*	u	u	u	-25%	6.5µM*	x
O=C(Nc1nonc1NC(=O)c1cccs1)c1cccs1	1.6µM*	-17%	u	u	u	u	-15%	-12%	6.5µM*
COc1ccc(C(=O)Nc2ccc(Cl)c(S(=O)(=O)Nc3ccccc3OC)c2)cc1	7.3µM*	-4%	u	-12%	u	i	u	-10%	9.2µM*
COc1ccc(NC(=O)C(C)N2c3cccc4cccc(c34)S2(=O)=O)cc1OC (stereo not given)	8.2µM*	-27%	u	-28%	-10%	u	-1%	-8%	23µM*
CCn1c(SCC(=O)N2CCN(c3ccccc3F)CC2)nnc1-c1ccoc1C	u	-16%	-12%	3%	-5%	i	x	x	x
Cc1onc(-c2c(F)cccc2Cl)c1C(=O)N(Cc1ccccc1)C(C)C	u	-12%	-4%	-11%	0%	i	x	x	x
